Inconclusive results are not listed. Active and inactive are the calls of the source. Unless noted, no rule for the calls is given here.
Experiments:
[1] = qHTS profiling of the MIPE4 collection as inhibitors of Plasmodium falciparum (3D7) proliferation (AID 743344);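 also: scaled between DMSO vehicle wells and 0.29 µM artemisinin as full inhibition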; conditions: P. falciparum 3D7 in erythrocytes, SYBR Green DNA fluorescence, 72 h; at 28.5 µM
Summary of the method: (§1)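 Parasite DNA was quantified by SYBR Green I fluorescence (ex 485, em 535 nm) after overnight lysis in saponin/Triton buffer at room temperature. Cultures at 0.3% parasitemia and 2.5% hematocrit were first exposed to compound for 72 h at 37 C; signals were normalised to artemisinin (0.29 uM) and vehicle wells.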

[2] = qHTS profiling of the MIPE4 collection as inhibitors of Plasmodium falciparum (DD2) proliferation (AID 743345); conditions: P. falciparum Dd2 in erythrocytes, SYBR Green DNA, 72 h; at 28.5 µM unless noted
Summary of the method: as §1

[3] = qHTS profiling of the MIPE4 collection as inhibitors of Plasmodium falciparum (DD2) proliferation (Rep 2) (AID 743346); conditions: P. falciparum Dd2 in erythrocytes, SYBR Green DNA, 72 h; at 28.5 µM
Summary of the method: as §1

[4] = qHTS profiling of the MIPE4 collection as inhibitors of Plasmodium falciparum (HB3) proliferation (AID 743347);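 also: plate controls were DMSO vehicle wells for no effect and artemisinin wells for full effect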; conditions: P. falciparum HB3 in erythrocytes, SYBR Green DNA, 72 h; at 28.5 µM
Summary of the method: as §1

[5] = High-throughput drug toxicity screening in the BPDCN cell line Gen2.2 (AID 1224824); conditions: Gen2.2 BPDCN cells; at 45.8 µM (top of the series);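 also: cells exposed to compounds for 48 h before reading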
Summary of the method: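 Gen2.2 cells (500/well) in phenol red-free RPMI with 10% FBS were exposed to compounds for 48 h at 37 °C, 5% CO2. Viability was read by CellTiter-Glo luminescence and normalized to DMSO (100%) and 9.2 uM bortezomib (0%).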

[6] = High-throughput drug toxicity screening in the BPDCN cell line Cal-1 (AID 1224825); conditions: Cal-1 BPDCN cell viability, qHTS; at 45.8 µM (top of the series)
Summary of the method: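 Viability of the BPDCN line Cal-1 is measured as ATP-based luminescence (CellTiter-Glo) following 48 h incubation with compounds. Percent activity uses DMSO-treated wells as 100% and 9.2 uM bortezomib as 0%.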

[7] = qHTS assay for measurement of the activity of small molecule inhibitors on Zika virus induced Caspase-3 activity in human iPSC derived neural progenitor cells (hNPCs) (AID 1224857; active = well fitted inhibition curve with a large enough effect; also: % of control where 0% means no effect; nearly all actives have a fitted effect of over 65% in size); conditions: hNPCs ZIKV-induced caspase-3/7, Caspase-Glo luminescence, 6 h; series mostly up to 45.7 µM
Summary of the method: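 Pretreat hNPCs with compound 1 h; infect ZIKV 2 FFU/cell; 6 h 37 C, 5% CO2; Caspase-Glo 3/7, 30 min RT; luminescence; normalize to no-virus and virus-only wells.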

[8] = qHTS assay for measurement of the activity of small molecule inhibitors on Zika virus induced Caspase-3 activity in human astrocytoma cells (AID 1224859; active = well fitted inhibition curve with a large enough effect; also: potency is read from the fitted curve at half-maximal effect); conditions: SNB-19 ZIKV-induced caspase-3/7, luminescence, 6 h; series mostly up to 45.7 µM
Summary of the method: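 Human SNB-19 astrocytoma cells in RPMI 1640 with 10% FBS receive compound one hour ahead of Zika virus at 2 FFU/cell. After 6 h infection, caspase-3/7 activity is detected by Caspase-Glo luminescence.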

[9] = qHTS Screen of the MIPE 4.0 Collection Against Ewings Sarcoma (RDES) (AID 1259252; active = well fitted inhibition curve with a large enough effect; also: nearly all actives have a fitted effect of over 35% in size; also: potency is read from the fitted curve at half-maximal effect); conditions: RD-ES Ewing sarcoma viability, CellTiter-Glo, 48 h; series mostly up to 45.8 µM
Summary of the method: (§2)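 Here, cells in 5% FBS RPMI were exposed for two days (48 h) to compound dilutions added four hours after plating. ATP-based CellTiter-Glo luminescence measured viability, normalized to vehicle and no-cell blanks.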

[10] = qHTS Screen of the MIPE 4.0 Collection Against Ewings Sarcoma (TC71) (AID 1259253; active = well fitted inhibition curve with a large enough effect; also: nearly all actives have a fitted effect of over 40% in size; also: potency is read from the fitted curve at half-maximal effect); conditions: TC71 Ewing sarcoma viability, CellTiter-Glo, 48 h; series mostly up to 45.8 µM
Summary of the method: as §2

Row | Structure (SMILES) | parasite growth, % of DMSO control [1] [%] | parasite growth remaining, % of DMSO control (lower = more inhibition) [2] [%] | parasite growth, % of control (lower = inhibition) [3] [%] | growth, % of control [4] [%] | cell viability, % of control (lower = more cytotoxic) [5] [%] | viability (% of control) [6] [%] | Potency [7] | Potency [8] | Potency [9] | Potency [10]
1 | N=c1c2c(-c3ccccc3)c(-c3ccccc3)n(Cc3ccccc3)c2ncn1C1CCC(O)CC1 (stereo not drawn) | 10.7 | 9.02 | 12.7 | 9.68 | 130 | 11.7 | inactive | inactive | 1.18 µM (active) | 
2 | c1ccc(CCCN2CCN(CCOC(c3ccccc3)c3ccccc3)CC2)cc1 | 9.93 | 25.6 | 18.7 | 19.2 | 8.38 | 5.14 | inactive | inactive |  | 16.6 µM (active)
3 | c1cc2c(cc1[C@H]1OC[C@H]3[C@H]1CO[C@H]3c1ccc3c(c1)OCO3)OCO2 | 104 | 91.9 | 126 | 107 | 197 | 91 | inactive | inactive |  | 
4 | COc1ccc(C(=O)c2c(C)n(CCN3CCOCC3)c3cc(I)ccc23)cc1 | 44.6 | 85 | 35.4 | 33.7 | 4.27 | 5.23 | inactive | inactive |  | 
5 | COc1ccc2c(c1)CN(C)CC2c1ccc(Cl)c(Cl)c1 (stereo not drawn) | 12.3 | 40.2 | 15.9 | 9.4 | 41 | 12.2 | inactive | inactive |  | 
6 | O=C(O)CNC(=O)c1c(O)c2ccccc2n(Cc2ccccc2)c1=O | 88 | 93.4 | 75.1 | 105 | 256 | 132 | inactive | inactive | 14.8 µM (active) | 13.2 µM (active)
7 | CC1(N2CCC(n3c([C@@H]4CCCNC4)nc4ccccc43)CC2)CCCCCCC1 | 5.01 | 11.2 | 19.4 | 6.13 | 17.2 | 5.69 | inactive | inactive |  | 
8 | CC(=CCCC1=CCC(C2=CC(=O)OC2O)OC1O)CCC1=C(C)CCCC1(C)C (stereo not drawn) | 15.8 | 44.2 | 72 | 36 | 124 | 103 | inactive | inactive | 18.7 µM (active) | 
9 | CCOC(=O)c1c(C(C#N)=CN)c2ccc(Cl)c(Cl)c2n1C | 90 | 97.1 | 149 | 89.6 | 130 | 94.3 | inactive | inactive |  | inactive
10 | C#CC1(O)CCC2C3CCC4=CC(=O)CCC4(C)C3CCC21C (stereo not drawn) | 78.6 | 106 | 88 | 89 |  | 100 | inactive | inactive | inactive | inactive
11 | CC[C@@H](C(N)=O)N1CCCC1=O | 69.9 | 90.5 | 46.9 | 78.5 | 211 | 113 | inactive | inactive | inactive | inactive
12 | C=C[C@@H]1CN2CCC1C[C@H]2[C@H](O)c1ccnc2ccccc12 (stereo partly drawn) | 26.8 | 10.8 | 46.5 | 21.5 |  | 47.1 | inactive | inactive | 23.5 µM (active) | 20.9 µM (active)
13 | CC(O)=C(C#N)C(=O)Nc1cc(Br)ccc1Br | 80.7 | 97 | 78.2 | 93.7 | 79.3 | 103 | inactive | inactive |  | 23.5 µM (active)
14 | CC1=NN=C(c2ccc(N)cc2)c2cc3c(cc2C1)OCO3 | 133 | 108 | 93 | 685 | 244 | 12.1 | inactive | inactive | inactive | inactive
15 | C=C1C[C@H]2[C@H]3CCC(=O)[C@@]3(C)CC[C@@H]2[C@@]2(C)C=CC(=O)C=C12 | 51.5 | 90.6 | 50.5 | 29 | 12.4 | 32.6 | inactive | inactive |  | 
16 | Oc1ccc2c3c1O[C@H]1c4[nH]c5c(c4C[C@@]4(O)[C@@H](C2)N(CC2CC2)CC[C@]314)C[C@@]1(O)[C@H]2Cc3ccc(O)c4c3[C@@]1(CCN2CC1CC1)[C@H]5O4 | 10.3 | 25.9 | 13 | 4.03 | 143 | 119 | inactive | inactive |  | inactive
17 | O=C(NCC1CCOCC1)c1cnc(Nc2ccc(Cl)cc2Cl)nc1C(F)(F)F | 52.4 | 102 | 52.2 | 49.9 | 7.01 | 7.59 | inactive | 8.33 µM (active) |  | 
18 | CCc1c(C(=O)C(N)=O)c2c(OCC(=O)O)cccc2n1Cc1ccccc1 | 111 | 97.5 | 83.8 | 99.7 | 114 | 115 | inactive | inactive |  | 20.9 µM (active)
19 | CC(C)N(CCNC(=O)CN1CCCC1=O)C(C)C | 101 | 17.4 | 121 | 108 |  | 111 | inactive | inactive | inactive | 
20 | C[C@]12N[C@H](Cc3ccccc31)c1ccccc12 |  |  |  |  |  |  | inactive | inactive |  | 
21 | CSCC[C@@H](NC(=O)[C@@H](Cc1ccccc1)NC(=O)CNC(=O)CNC(=O)[C@@H](N)Cc1ccc(O)cc1)C(=O)O | 92.2 | 49.8 | 89.9 | 99.5 |  | 134 | inactive | inactive | inactive | inactive

— PubChem BioAssay (NCATS)
